Compound activity: PubChem, National Center for Advancing Translational Sciences (NCATS)
Abeta rescue – compounds reversing amyloid beta toxicity in yeast; yeast expressing A-beta42, growth rescue, OD600, 48 h; response scale: 0% DMSO, 100% iron-clioquinol control; Potency, µM (highest dose often 46.1 µM), most hits filed as activators; 410,000 tested, 0.063% active; AID 1347071; note: nearly all actives have a fitted effect of over 55% in size
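Growth rescue measured by 600 nm absorbance after 48 h yeast culture at 30 C with compound. Values normalized between DMSO and an equimolar ferric chloride plus clioquinol control.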
FUS yeast rescue – suppressors of FUS proteinopathy in yeast. S. cerevisiae FUS-expressing, growth rescue, OD600, 24 h. Potency, µM (highest dose often 76.6 µM), usual class: activators. 390,000 tested, 0.24% active;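 note: plate controls were DMSO vehicle for no effect and reference control for full effect; nearly all actives have a fitted effect of over 55% in size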
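Steps: raffinose overnight preculture; dilution to OD 0.005 in 2% galactose minimal medium; compound addition (concentration series); 24hr at 30C, 99% humidity; absorbance read at 600 nm.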
PTAP TSG101 blk – blocks PTAP/TSG101 interaction to inhibit HIV-1 budding; Potency, µM (series often up to 115 µM), inactives show at the top dose activity change, negative = inhibition, most hits filed as inhibitors; 340,000 tested, under 10 active; Q99816; Fluorescence polarization, FITC-PTAP peptide / Tsg101 binding; AID 493005; active = well fitted inhibition curve with a large enough effect in the main read-out, with a control signal flat, not every such curve was filed as active; inconclusive = small, poorly fitted or top-dose-only effect, or effect the other way, or a change in a side signal; inactive = no such curve, though single readings can be large or run the other way; note: % of control where 0% means no effect
Target sequence (Q99816 whole entry, looked up): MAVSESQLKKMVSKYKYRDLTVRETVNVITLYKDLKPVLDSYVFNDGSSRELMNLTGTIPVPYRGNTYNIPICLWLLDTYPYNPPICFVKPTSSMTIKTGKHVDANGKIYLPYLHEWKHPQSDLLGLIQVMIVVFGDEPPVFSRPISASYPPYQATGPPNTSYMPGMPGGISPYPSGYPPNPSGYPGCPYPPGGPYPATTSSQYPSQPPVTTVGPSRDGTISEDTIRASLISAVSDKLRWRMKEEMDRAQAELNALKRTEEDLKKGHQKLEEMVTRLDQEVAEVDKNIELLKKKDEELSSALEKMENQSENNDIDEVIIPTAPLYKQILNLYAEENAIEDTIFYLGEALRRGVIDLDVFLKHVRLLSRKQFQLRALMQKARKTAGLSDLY
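Compounds were pin-transferred onto Tsg101 binding domain (10 uM final) in HEPES pH 7.5 buffer, then FITC-PTAP peptide was added at 50 nM final. After 20 min at RT, polarization reported peptide displacement across a qHTS concentration series.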
aSyn yeast inh – alpha-synuclein toxicity inhibition in yeast. Yeast expressing alpha-synuclein, growth rescue, BacTiter-Glo, 24 h. Potency, µM (doses to about 46.1 µM), for the others: top-dose growth rescue (activation), most hits filed as activators. 370,000 tested, 0.14% active. AID 652106; note: % of control where 0% means no effect; nearly all actives have a fitted effect of over 65% in size
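Readout is rescue of growth in alpha-synuclein-expressing yeast, so inhibitors of toxicity appear as activators. Growth after 24 hr at 30 deg C in galactose medium is quantified by luminescence.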
TDP43 rescue – rescues yeast growth from TDP-43 toxicity; TDP-43 expressing yeast growth rescue, BacTiter-Glo, 24 h; Potency, µM (top dose mostly 46.1 µM), without a hit: at the highest dose growth rescue (activation), actives largely listed as activators; 410,000 tested, 1.8% active; AID 652104; note: % of control where 0% means no effect; nearly all actives have a fitted effect of over 50% in size
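Yeast expressing TDP-43 (pregrown in raffinose, seeded at OD600=0.02 in galactose medium) exposed to compounds 24 hr at 30 deg C. Growth read by BacTiter-Glo luminescence; rescue of toxicity appears as increased signal.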
An asterisk follows results filed as active; i = inactive; ? = inconclusive; nt = no result given; [ ] = another dose, or the depositor's remark. Sampled rows, rich in hits. Any-hit rate of the full collection: about 2.1%. Unless noted, calls come from the whole dose curve; as a rule, active = well fitted curve in the direction sought with a large enough effect; inconclusive = small, poorly fitted or top-dose-only effect, or another doubt; inactive = no such curve, though single readings can be large; an effect the other way counts as inactive or inconclusive. Potency is the fitted concentration of half-maximal effect.

SMILES | Abeta rescue | FUS yeast rescue | PTAP TSG101 blk | aSyn yeast inh | TDP43 rescue
Cc1ccc(CNC(=O)CSCc2nc(-c3cccc(C)c3)oc2C)cc1 | i | i | nt | nt | 23.3%
CCc1nnc2c3ccccc3nc(N3CCN(c4cc(Cl)ccc4C)CC3)n12 | i | i | nt | nt | 4.7%
CC(C)NC(=S)N/N=C/c1cc(Br)ccc1O | ? | i | 0.5% | 17.8µM* | ?
Cc1cccc(-c2nc(CCNC(=O)c3ccco3)cs2)c1 | i | i | nt | -8.5% | ?
O=c1oc2cc(O)ccc2s1 | i | i | -6.5% | -13.9% | ?
CCOCc1cc(CN2CCN(c3cccc(C(F)(F)F)c3)CC2)c(O)c2ncccc12 | i | i | nt | nt | 25.1µM*
O=C(COC(=O)/C=C/c1ccco1)NCc1ccc(Cl)cc1 | i | i | 1.0% | 5.5% | 10µM*
CCc1ccc(C2=NN(c3ccc(S(N)(=O)=O)cc3)C(c3ccc(F)cc3)C2)cc1 (centres undefined) | ? | nt | -0.2% | 13.9% | 14.1µM*
O=C(Nc1ccc2c(c1)OCCO2)C(C1CC1)n1c(=O)c(-c2ccco2)nc2ccccc21 (centres undefined) | i | i | nt | 8.6% | ?
Cc1ccc(Nc2c3c(nc4nncn24)CCC3)cc1 | i | i | nt | nt | 15.8µM*
CCCCc1ccc(NC(=O)CC(C)(C)C)cc1 | i | i | -0.8% | 2.5% | 20µM*
CCOc1ccc(C(=O)CCC(=O)O)cc1 | i | i | -5.0% | 3.5% | -15.8%
O=C1C2ON(c3ccccc3)C(c3ccccn3)C2C(=O)N1c1ccc(Br)cc1 (centres undefined) | ? | i | -4.3% | 26.1% | 12.6µM*
COC(=O)c1ccc(C=NNC(=O)c2cc(-c3ccc(C)c(C)c3)n[nH]2)cc1 | nt | i | nt | nt | nt
CC1=C(C)CC2C(C1)C(=O)c1ccc(Br)cc1S2(=O)=O (centres undefined) | i | i | nt | -3.3% | 5.01µM*
COC1=C(Nc2ccc(C)cc2)C(=O)c2ccccc2C1=O | i | nt | -1.7% | -16.1% | 10µM*
CC(C)(C)c1ccc(C(=O)N2CCNCC2)cc1 | i | i | -0.7% | -5.3% | -3.9%
O=C(CN1CCN(Cc2ccccc2)CC1)N/N=C\c1ccccc1[N+](=O)[O-] | nt | i | nt | nt | nt
O=S1(=O)C=C(Sc2nnc(-c3ccccc3)o2)c2ccccc21 | i | i | -3.1% | -13.4% | 8.91µM*
CC(=O)N(C(C)=O)N1C(=O)C2C3c4ccccc4C(c4ccccc43)C2C1=O (centres undefined) | i | i | -1.4% | -21.4% | 22.4µM*
COc1ccc(CNC(=O)c2cc3c(=O)oc4ccc(C)cc4c3s2)c(OC)c1 | i | i | nt | nt | 10.0%
CC12CCC(C(=O)Nc3cccc(Cl)c3)(C(Br)C1=O)C2(C)C (centres undefined) | i | nt | -2.8% | 12.2% | 20µM*
Cn1nc(-c2ccccc2F)c2cc(C(=O)N3CCN(c4ccc(F)cc4)CC3)sc21 | i | ? | nt | nt | ?
CSc1ccc(C2Nc3ccccc3-c3cc(C)nn32)cc1 (centres undefined) | i | ? | 25.1% | -1.3% | 17.8µM*
N#Cc1nc(COc2cccc(Cl)c2)oc1N1CCCC1 | i | i | -0.4% | 7.5% | 14.1µM*
SMILES | Abeta rescue | FUS yeast rescue | PTAP TSG101 blk | aSyn yeast inh | TDP43 rescue
COc1ccccc1C(=O)OCc1cc(=O)n2c(C)csc2n1 | i | i | nt | nt | 35.5µM*
COc1ccc(OC)c(C2CC(=O)c3c([nH]c(C(=O)OCc4ccc(C)cc4)c3C)C2)c1 (centres undefined) | i | i | nt | nt | 0.9%
O=C(Nc1ccc(Nc2ccccc2)cc1)c1c(Cl)cccc1Cl | i | i | 0.8% | -22.5% | 11.2µM*
CN(C)Cc1c(C(=O)N/N=C/c2ccc(OCc3c(F)cccc3Cl)cc2)nnn1-c1nonc1N | i | i | -0.1% | -1.2% | 11.2µM*
Nc1ccc(O)c2c1C(=O)c1ccccc1C2=O | i | i | -15.1% | -1.5% | -6.2%
COc1ccc(-c2coc3c(C(=O)Nc4cccnc4)cccc23)c(C)c1 | i | ? | nt | -12.6% | 17.8µM*
CC(C)CCNC(=O)CSCc1cnn(-c2ccccc2)c1-n1cccc1 | i | i | nt | nt | ?
Cc1ccc2cccc(NC(=O)c3cccc4c(Cl)cccc34)c2n1 | i | i | nt | -2.2% | 7.9%
COC(=O)[C@]12CCCCC=C1N(CCc1ccc(OC)c(OC)c1)C(=O)[C@H](CC(=O)NCCCCc1ccccc1)C2 | i | 8.91µM* | nt | 2.7% | 7.8%
CCC/C(=C1/c2ccccc2C(=O)N1c1ccccc1)c1ccc2[nH]ccc2c1 | i | i | -3.8% | -44.0% | 14.1µM*
CCCCN(C)C(=O)c1ccc2c(c1)N(Cc1cccc(F)c1)C(=O)c1ccccc1S2 | i | ? | nt | nt | 22.4µM*
CO[C@H]1/C=C/O[C@@]2(C)Oc3c(C)c(O)c4c(O)c(c(C=NN5CCN(C)CC5)c(O)c4c3C2=O)NC(=O)/C(C)=C\C=C\[C@H](C)[C@H](O)[C@@H](C)[C@@H](O)[C@@H](C)[C@H](OC(C)=O)[C@@H]1C | i | ? | -1.7% | -1.9% | ?
N/C(=N\OC(=O)/C=C/c1ccc(Br)cc1)c1ccccn1 | i | i | 1.9% | 0.6% | 17.8µM*
CCc1cccc(NC(=O)CC(c2ccc(OC)cc2)N2Cc3ccccc3C2=O)c1 (centres undefined) | i | i | nt | nt | -8.1%
COc1ccc(CNCc2cccc(OC)c2OC)cc1Br | i | i | -5.1% | -2.7% | -3.7%
N/C(=N\OC(=O)Oc1ccccc1)c1cccc([N+](=O)[O-])c1 | i | nt | 1.6% | -0.9% | 15.6%
O=C(OC1CCOC1=O)c1cc(-c2ccc(Br)cc2)nc2ccccc12 (centres undefined) | i | i | -7.8% | -2.1% | 21.0%
c1ccc(-c2noc(CSc3nnnn3C3CCCCC3)n2)cc1 | i | i | -2.4% | 3.0% | 12.6µM*
C/C=C/C=C/C(=O)N1CC[C@]23c4ccccc4N[C@H]4N(C)c5cccc6c5[C@]42CCN([C@H]6C2OC2(C)C)[C@H]13 (some centres undefined) | ? | 15.8µM* | -4.6% | 8.1% | 12.5%
CCN(CC)S(=O)(=O)c1ccc(C(=O)Nc2nnc(COC)o2)cc1 | i | i | -3.6% | -0.8% | 18.1%
COc1ccc(-c2nc(C)c(CCNC(=O)C(=O)Nc3cc(C)cc(C)c3)s2)cc1OC | i | i | nt | 9.6% | 23.1%
Oc1ccccc1/C=N/NC(=S)NC1CC2CCC1C2 (centres undefined) | ? | ? | -1.8% | ? | ?
O=C(c1ccco1)N1CCN(S(=O)(=O)c2c(Cl)cccc2Cl)CC1 | i | i | 0.0% | 8.3% | 15.8µM*
S=C(Nc1ccc(Cl)c(Cl)c1)N1CCCC1 | i | i | -2.7% | -6.4% | 3.16µM*
Fc1ccc(-c2nn(-c3ccccc3)cc2CNCc2ccccc2)cc1 | i | i | -2.3% | -9.1% | -20.0%
COc1ccc(NC(=O)C2(C)CCN2Cc2ccccc2OC(F)F)cc1OC (centres undefined) | i | i | nt | -0.7% | 13.6%
CCCCN(CC)CCCNC(=O)Cn1nc(CC)n2c(cc3sccc32)c1=O | i | i | nt | nt | 5.8%
CCOC(=O)c1ccc2c(c1)N(Cc1cccc([N+](=O)[O-])c1)C(=O)c1ccccc1S2 | i | i | nt | 4.5% | 17.9%
